# Laboratory results as given in PubChem BioAssay (NCI).
# The panel holds about 83,000 compounds, 20% with a hit somewhere; the sample as a whole holds those more often.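 Testing used 96-well plates and a 48-hour single-concentration exposure. Example: -40 means 40% of the starting cells died.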 Values without a mark were called inactive. The source made the active and inactive calls. How the source made its calls: active means growth percent below 10; inactive means the rest.
# Tested on: HL-60(TB) leukemia
# Assay: NCI-60 one-dose screen, 48 h (100 = growth as untreated, 0 = no growth, -100 = all killed)
# Conditions: 10 µM unless noted
row,SMILES,growth
1,COc1ccc2nc3cc(Cl)ccc3c(NC(=O)CSc3ccc(Cl)cc3)c2c1,-50.7% (active)
2,CS(=O)c1cccc(-c2ccc3nc(N)n(-c4ccc(C(F)(F)F)cc4)c(=O)c3c2)c1 (stereo not drawn),100%
3,CCN(CC)CCOC(=O)Nc1ccccc1Cl,102%
4,Cc1cc(C#Cc2ccccc2)ccc1-n1c(/C=C/c2cc(O)ccc2O)nc2ccccc2c1=O,-11.9% (active)
5,C=CCn1c(=O)c2cnc(Nc3ccc(N4CCN(C)CC4)cc3)nc2n1-c1cccc(C(C)(C)O)n1,-22.4% (active)
6,CSc1nc(CC(C)C)c(C#N)c(=O)n1C,78.7%
7,COc1cccc(C2C(C#N)=C(N)Oc3c2ccc2ccccc32)c1 (stereo not drawn),-30.3% (active)
8,CC1(C)NCCC[C@]2(C)[C@H]3CC=C4[C@@H]5C[C@@](C)(CO)CC[C@]5(C)CC[C@@]4(C)[C@]3(C)CC[C@@H]12,66.3%
9,COc1ccc(NC(=O)c2ccc(Nc3ncnc4[nH]c(C)c(C)c34)cc2)cc1,89.1%
10,CC1/C=C/C=C/C=C/C=C/C=C/C=C/C=C/C(O[C@@H]2O[C@H](C)[C@H](O)[C@@H](O)[C@@H]2N)CC(O)C(C(=O)O)C(O)CC(=O)CC(O)CC(O)CC(O)CC(=O)CCCC(=O)CC(=O)OC1C(C)CC(C)C(O)CC(=O)c1ccc(N)cc1 (stereo partly drawn),-60.3% (active)
11,CC[C@]1(O)C[C@@H]2CN(CCc3c([nH]c4ccccc34)[C@@](C(=O)OC)(c3cc4c(cc3OC)N(C)[C@H]3[C@@](O)(C(=O)OC)[C@H](OC(C)=O)[C@]5(CC)C=CCN6CC[C@]43[C@@H]65)C2)C1,-7.59% (active)
12,CN1C(=O)N(C)C2C1NN=c1s/c(=C\c3ccc([N+](=O)[O-])cc3)c(=O)n12 (stereo not drawn),7.14% (active)
13,O=C(Cn1nnc2ccccc21)Nc1ccc(-c2nc3ccccc3s2)cc1,90.8%
14,COc1ncc2cc1NS(=O)(=O)c1cccc(c1)C(=O)NCC1=CC=C(S1)c1ncnc3c1SC2=C3C,-10.8% (active)
15,Cc1c(-c2ccc(C3CCCCC3)cc2)nc2ccc(F)cc2c1C(=O)O,24.8%
16,O=c1oc2ccc(Cl)cc2c(=O)n1-c1ccc(F)cc1F,-28.8% (active)
17,O=C(c1ccccc1)N1N=C(c2ccccc2)CC1c1nnc2n(Cc3ccccc3)c(=O)c3c4c(sc3n12)CCCC4 (stereo not drawn),97.7%
18,O=C(O)c1ccccc1C(F)(F)F,100%
19,O=C(/C=C/C12c3ccccc3C(c3ccccc31)C1C(=O)NC(=O)C12)c1ccc(I)cc1 (stereo not drawn),6.86% (active)
20,Cc1cc(O)ccc1O,-14.1% (active)
21,COc1ccc(OC)c(-c2cc(-c3ccc(Cl)cc3)c3c(N)c(C(=O)c4ccc(Cl)cc4)sc3n2)c1,110%
22,CCN(CC)CCNC(=O)n1cc(-c2ccncc2)c(-c2ccc(Cl)c(OC)c2)n1,95.9%
23,O=C(/C=C(O)/C=C/c1ccc(SC(F)(F)F)cc1)/C=C/c1ccc(SC(F)(F)F)cc1,81.9%
24,COc1cc(/C=N\Nc2ccccc2)ccc1OC(=O)c1ccccc1,-10.8% (active)
25,COc1cc2cc(Oc3ccc(NC(=O)Nc4cccc(C(F)(F)F)c4)cc3)c(C)nc2cc1OC,-24.8% (active)
26,COc1cc(/C=C2/C=C(c3ccc(C(C)(C)C)cc3)N(CCc3ccc(S(N)(=O)=O)cc3)C2=O)cc(OC)c1OC,20.5%

row,SMILES,growth
1,Cc1ccc(N)cc1[N+](=O)[O-],96.5%
2,COc1cccc(CCN2C(=O)CCC3=C2CCC3=O)c1,99.9%
3,CCN1C(=O)N(CC)C2C1NN=c1s/c(=C\c3ccccc3)c(=O)n12 (stereo not drawn),-45.3% (active)
4,CCOC(=O)c1c(C)nc2c(c1N)/C(=C/c1cccs1)C(=O)N2Cc1ccccc1,60.4%
5,O=Cc1c(OCc2cnnn2CC(=O)Nc2ccc(Cl)cc2)ccc2ccccc12,98.5%
6,COc1cc2ccnc(C=O)c2cc1OC,-27.4% (active)
7,CCC(C)[C@@H]1NC(=O)[C@@H]2CCCN2C(=O)[C@H](Cc2ccccc2)NC(=O)[C@@H]2CCCN2C(=O)[C@H](Cc2ccccc2)NC(=O)[C@@H]2CCCN2C(=O)[C@H](Cc2ccccc2)NC1=O (stereo partly drawn),95.6%
8,CC/C=C\C/C=C\C[C@H](O)C/C=C1/C(=O)C=C[C@@H]1C/C=C\CCCC(=O)OC,-19.5% (active)
9,Cc1ccnc2c(OCc3ccccc3)cccc12,111%
10,CCCCCCCCCCCCCCCCNCCC[C@@H](C)[C@H]1CC[C@H]2[C@@H]3[C@H](OCCCN)C[C@@H]4C[C@H](OCCCN)CC[C@]4(C)[C@H]3C[C@H](OCCCN)[C@]12C,4.5% (active)
11,CCOc1ccc(/C=N\N=C\c2ccc(OCC)cc2)cc1,76.6%
12,COc1cc(NS(=O)(=O)c2ccc(-c3cnc(C4CC4)o3)cc2)ccc1F,1.92% (active)
13,O=C(Nc1ccc(Br)cc1F)c1cc(Br)ccc1O,-23.7% (active)
14,Clc1ccc(-c2cn(-c3ccccc3)c(-c3ccccc3)n2)cc1,47.5%
15,CCC(=O)Oc1ccc(/C=N/NC(N)=S)nc1,19.9%
16,CC1(C)CC[C@]2(C(=O)O)CC[C@]3(C)C(=CC[C@@H]4[C@@]5(C)C/C(=C/c6cccnc6)[C@H](O)C(C)(C)[C@@H]5CC[C@]43C)[C@@H]2C1,-8.82% [100 µM] (active)
17,Clc1ccc2nc(-c3ccc(-c4ccc(/C=N/NC5=NCCN5)cc4)s3)cn2c1,98.1%
18,O=C(CSc1nc2sc3c(c2c(=O)n1-c1ccc(Cl)cc1)CCCC3)Nc1nc(-c2cccc(Br)c2)cs1,101%
19,NC(=O)c1c(NC(=O)c2ccccc2)sc2c1CCC(=O)C2,-6.87% (active)
20,O=C(c1ccccc1)C1(Br)CCCCC1,106%
21,COc1ccc(-c2cn(-c3cccc(C(=O)/C=C/c4cc(OC)c(OC)c(OC)c4)c3)c(=O)[nH]2)cc1,5.72% (active)
22,CCOC(=O)n1cc(-c2nonc2-c2cn(C)c3ncccc23)c2cc(F)ccc21,92.8%
23,O=C(NCCNC(=O)c1ccc(F)cc1)Nc1ccc(-n2cc(-c3ccncc3)c(-c3ccc(Cl)c(O)c3)n2)cc1,-14.1% (active)
24,COc1ccc(OC)c(/C=C2\COc3ccc(O)c(O)c3C2=O)c1,-11% (active)
25,C=CC(CC(c1ccccc1)(c1ccccc1)c1ccccc1)N(CC)CC (stereo not drawn),71.5%
26,COc1ccc(/C=C/C(=O)c2ccc(-n3cc(CN4CCN(c5cc6c(cc5F)c(=O)c(C(=O)O)cn6C5CC5)CC4)nn3)cc2)cc1,85.9%

row,SMILES,growth
1,CN=S(=O)(NC(=O)c1ccc(Cl)cc1Cl)c1ccc(Br)s1 (stereo not drawn),108%
2,COc1ccc(/C=C(/c2ccccc2)[N+](=O)[O-])cc1,-28.6% (active)
3,Cn1cc(-c2nn3cc(-c4ccccc4)nc3s2)c2ccccc21,84.8%
4,COc1ccc(/C=C\c2cc(OC)c(OC)c(OC)c2)cc1OCC(=O)Nc1ccc2nc(C)sc2c1,-5.19% (active)
5,C#CCSc1nnnn1-c1ccc(Br)c(C)c1,88.4%
6,CCc1ccc(Nc2ncnc3c2cnn3-c2cccc(Br)c2)cc1,114%
7,NC(=O)Nc1ccc(-n2cnc3cc(-c4ccc(O)cc4)ccc32)cc1,95.4%
8,CCCCOc1nc2ccc(Cl)cc2cc1/C=C/C(=O)/C=C1/CC(c2cc3cc(Cl)ccc3nc2OCCCC)Nc2ccccc2N1 (stereo not drawn),101%
9,CN(C)CCOc1ccc(-c2nc3sccn3c2-c2ccnc(S(C)(=O)=O)n2)cc1,97.1%
10,CC1=C(C(=O)OCC2CCN(C(=O)OC(C)(C)C)CC2)[C@H](c2cccc(C#N)c2)C2=C(CC(C)(C)CC2=O)N1,27.5%
11,CC1(C)C(=O)/C(=C\c2cccnc2)C[C@]2(C)[C@H]3CC[C@@H]4[C@H]5[C@H](C(=O)/C=C/c6cccnc6)CC[C@]5(C(=O)O)CC[C@@]4(C)[C@]3(C)CC[C@@H]12,0.806% [100 µM] (active)
12,O=c1cc(CSc2nnc(-c3ccc(F)cc3)o2)c2ccc3ccccc3c2o1,99.9%
13,CCO/C=N/C1=C(C#N)C(c2ccc(Cl)cc2)c2c(c3ccc(C)cc3[nH]c2=O)O1 (stereo not drawn),88.6%
14,Cc1cc(SC#N)cc(C(C)(C)C)c1O,74.3%
15,COC(=O)c1ccccc1N(C)C,87.6%
16,Cc1cc(C)c(NC(=O)c2sc3nc4c(cc3c2N)CN(Cc2ccccc2)CC4)c(C)c1,-10.3% (active)
17,CN1CCN(Cc2ccc(NC(=O)c3cncc(C#Cc4nc(N)nc5[nH]ncc45)c3)cc2C(F)(F)F)CC1,1.4% (active)
18,COc1nc(=O)n(C2C=CC(=O)O2)cc1F (stereo not drawn),1.27% (active)
19,NC1N=C(SCC(=O)N2CCN(c3cc4c(cc3F)c(=O)c(C(=O)O)cn4C3CC3)CC2)NC(=O)/C1=C/c1ccc(Cl)cc1 (stereo not drawn),102%
20,C/C(=N\Nc1ccc(Cl)cn1)c1ccc2ccccc2n1,-15.3% (active)
21,COc1cc(-c2nn(-c3cccc(NC(=O)CCN4CCN(Cc5ccccc5)CC4)c3)cc2-c2ccncc2)ccc1Cl,-5.82% (active)
22,C[C@@H](C[C@H](CCOCc1cccnc1)c1ccccc1)c1cc2ccccc2o1,98%
23,CCCCCCCCCCCC(=O)OC(C)C(=O)Nc1ccccc1 (stereo not drawn),91.7%
24,CCn1cc(C(=O)O)c(=O)c2cc(F)c(N3CCN(CC(=O)Nc4ccc(/C(C)=N/OC)cc4)CC3)cc21,90.9%
25,CC(C)(C)OC(=O)N1CCN(CCn2cc(C(F)(F)F)c3c(Cl)ncnc32)CC1,16.4%
26,O=C(Cc1ccc(/C=C/C(=O)c2ncc[nH]2)cc1)Nc1ccc(F)cc1,-17.3% (active)
